Screens deposited in PubChem BioAssay by several laboratories.
Most compounds without a hit are left out; they make up all but 2% or so of the library.
Gli-Sufu antag – blocks Gli-Sufu signaling in a luciferase reporter; Sufu-KO-LIGHT fibroblasts, Gli luciferase reporter luminescence; inhibition, % at 5 µM; AID 588413; hit rate 0.74% among 340,000;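 active = inhibition above about 55%, limit read from the data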
NR2F2 inh – blocks human COUP-TFII nuclear receptor; inhibition, % at 8.6 µM; HEK293T NGFI-A luciferase reporter, luminescence; hit rate 0.7% among 370,000; P24468;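 active = inhibition above a per-plate cutoff, mean inhibition of test wells between control levels plus 3 SD, cut at about 38% in these data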;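 also: cells cotransfected with COUP-TFII expression vector driving the NGFI-A reporter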
Target sequence (P24468 whole entry, looked up): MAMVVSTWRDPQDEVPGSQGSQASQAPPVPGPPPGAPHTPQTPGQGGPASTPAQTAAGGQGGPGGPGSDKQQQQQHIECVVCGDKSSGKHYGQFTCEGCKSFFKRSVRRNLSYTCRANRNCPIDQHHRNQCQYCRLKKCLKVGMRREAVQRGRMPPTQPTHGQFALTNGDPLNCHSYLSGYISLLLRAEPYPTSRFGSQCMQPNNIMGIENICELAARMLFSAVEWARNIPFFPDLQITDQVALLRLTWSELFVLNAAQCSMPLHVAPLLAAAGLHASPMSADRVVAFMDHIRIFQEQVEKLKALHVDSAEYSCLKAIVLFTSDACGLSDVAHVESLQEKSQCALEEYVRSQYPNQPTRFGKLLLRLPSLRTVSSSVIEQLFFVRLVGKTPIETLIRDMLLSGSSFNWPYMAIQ
Jurkat NFkB inh – inhibitors of the PMA/ionomycin-induced NF-kB reporter in Jurkat cells; PMA/ionomycin-induced NF-kB luciferase reporter, luminescence; inhibition, % at 4 µM; hit rate 0.53% among 330,000; in the data active = inhibition above about 50%
GalR3 antag – antagonists of human GalR3; O60755; hit rate 0.44% among 360,000; HEK293 GalR3-CNG cAMP membrane potential fluorescence; galR3 body fused to GalR1 C-terminus; inhibition, % at 3 µM;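 active = inhibition above the screen-wide average plus 3 SD, cut at about 13% in these data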;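 also: forskolin and galanin both at EC90 stimulate the cells; cAMP rise reported by CNG channel membrane potential dye signal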
697 NFkB inh – inhibitors of the PMA/ionomycin-induced NF-kB reporter in 697 B cells | hit rate 0.33% among 330,000 | 697 B-cell NF-kB luciferase reporter, 16 h | inhibition, % at 4 µM; in the data active = inhibition above about 35%
Gli antag conf – confirmation of Gli-SUFU pathway antagonists | Sufu-KO-LIGHT cells, Gli luciferase reporter, luminescence | hit rate 40% among 2,500 | shares compounds with Gli-Sufu antag | inhibition, % at 5 µM;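 active = mean inhibition at 5 µM reaching about 45%, limit read from the data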
SufuKO cytotox – counter-screen for Gli-SUFU antagonists: cytotoxicity; shares compounds with Gli-Sufu antag; Sufu-KO-LIGHT cells cytotoxicity, ATP luminescence; cytotoxicity, % at 5 µM; hit rate 32% among 2,500; AID 651994;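 active = mean cytotoxicity at 5 µM above about 25%, limit read from the data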;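 also: cells exposed to compound overnight for roughly 16 to 18 hours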
Wnt3a counter – inhibits Wnt3a reporter, counter-screen for Gli-SUFU antagonists; shares compounds with Gli-Sufu antag; inhibition, % at 6.25 µM; hit rate 20% among 2,500; Wnt-LIGHT cells, Wnt3a-driven luciferase reporter, luminescence;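 active = mean inhibition above about 25%, limit read from the data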
A number is an active result; . = inactive; / = no result given.

SMILES | Gli-Sufu antag | NR2F2 inh | Jurkat NFkB inh | GalR3 antag | 697 NFkB inh | Gli antag conf | SufuKO cytotox | Wnt3a counter
O=C(CSc1nc2ccccc2c(=O)n1-c1ccccc1)N1CCc2ccccc2C1 | 67 | . | . | . | . | 74 | 40 | .
O=C(COC(=O)/C=C/c1ccco1)NCc1ccccc1Cl | . | . | . | . | . | / | / | /
Cc1c(NC(=O)C2CCCN(S(=O)(=O)c3ccc(C(C)(C)C)cc3)C2)c(=O)n(-c2ccccc2)n1C (stereo not given) | / | . | / | / | / | / | / | /
COc1cc(C(C#N)N2CCOCC2)ccc1O (stereo not given) | 55 | . | . | . | . | . | . | .
CC(=O)c1cc(-c2ccc3[nH]ccc3c2)c(=O)n2c1CCC2 | / | . | / | / | / | / | / | /
Cc1ccc(-c2noc(C3CCCN(C(=O)c4ccc(C(C)(C)C)cc4)C3)n2)o1 (stereo not given) | . | . | . | . | . | . | . | .
CCN(C(=O)CSc1nnc(-c2ccncc2)n1Cc1ccccc1)C1CCS(=O)(=O)C1 (stereo not given) | 58 | . | . | . | . | . | . | .
COC(=O)[C@]12C[C@H](CC(=O)NCc3cccc(C(F)(F)F)c3)C(=O)N(Cc3ccc(Cl)cc3Cl)C1=C[C@H](C(C)(C)C)O[C@@H]2C | / | . | / | / | / | / | / | /
O=C(Nc1ccc2oc(-c3ccncc3)nc2c1)c1ccccc1 | 85 | . | . | . | . | . | . | .
CCSc1nc(N)c(C#N)c(-c2ccco2)c1C#N | 89 | . | . | . | . | . | . | .
O=C(CN1CCN(Cc2ccccc2)CC1)Nc1nnc(C(F)(F)F)s1 | 63.4 | . | . | . | . | . | . | .
Cc1ccc2oc(=O)c3cnn(CC(=O)NC4CCCCC4C)c3c2c1 (stereo not given) | 99 | . | . | . | . | . | . | .
COC(=O)C[C@@H]1CC[C@@H]2[C@@H](COc3ccc(NC(=O)Nc4cccc(Cl)c4)cc3C(=O)N2C)O1 | / | . | / | / | / | / | / | /
CN(CC(=O)Nc1ccc(Cl)cc1)CC(=O)Nc1cccc(Br)c1 | 55 | . | . | . | . | . | . | .
CN(C(=O)c1ccc(NC(=O)Cc2cccc(NC(=O)C3CCCN(C(=O)C4CCC4)C3)c2)cc1)C1CCCC1 (stereo not given) | 57 | . | . | . | . | . | . | .
CN1/C(=C\C(=S)NC(=O)c2ccccc2Cl)C(C)(C)c2ccccc21 | 73 | . | . | . | . | 55 | 31 | 30
COc1ccc(CNC(=O)c2sc(=O)n(Cc3ccc(C)cc3)c2C)cc1OC | / | . | / | . | / | / | / | /
CN1/C(=C\C(=O)c2cccs2)C(C)(C)c2ccccc21 | . | . | . | . | . | / | / | /
NC(=O)COc1ncnc2scc(-c3ccc(F)cc3)c12 | . | . | . | . | . | . | . | .
O=C(Nc1ccccc1Cl)N1CCCN(c2nc(-c3ccccc3)ns2)CC1 | . | . | . | . | . | / | / | /
O=C(Nc1cc(C(F)(F)F)cc(C(F)(F)F)c1)Nc1cnn(-c2ccc([N+](=O)[O-])cc2)c1C(F)(F)F | 55 | . | . | . | . | 74 | . | .
Cc1csc(SCC(=O)Nc2nc(-c3ccccc3)cs2)n1 | . | . | . | . | . | / | / | /
COCCCNC(=O)Cn1nc(Cc2ccncc2)c2ccccc2c1=O | / | . | / | / | / | / | / | /
Cc1ccc(N2C(=O)CC(N3CCN(C4CCc5ccccc5C4)CC3)C2=O)cc1 (stereo not given) | 72 | . | . | . | . | . | . | .
CCOC(=O)c1ccc(NC(=O)CNC(=O)C2CCCCC2)cc1 | . | . | . | . | . | / | / | /
SMILES | Gli-Sufu antag | NR2F2 inh | Jurkat NFkB inh | GalR3 antag | 697 NFkB inh | Gli antag conf | SufuKO cytotox | Wnt3a counter
CCOC(=O)C(C(=O)OCC)C(C)(C)/C(C)=N\Nc1ccc([N+](=O)[O-])cc1[N+](=O)[O-] | . | . | . | . | . | . | 29 | 69
CN1Cc2nnn(Cc3ccccc3)c2-c2cc(N3CCCCC3)ccc2S1(=O)=O | / | . | / | / | / | / | / | /
Clc1ccc(C[n+]2cc(-c3ccccc3)n3c2CCC3)cc1Cl | 59.2 | . | . | . | . | 51.0 | 37.5 | .
COc1cccc(-c2nnc(SCC(=O)OC(C)C)n2-c2ccc(Cl)cc2)c1 | / | . | / | / | / | / | / | /
COc1ccc(NC(=O)Nc2cccc3ccccc23)cc1OC | . | . | . | . | . | / | / | /
Cc1ccc(C2C(C#N)=C(N)N(c3cccnc3)C3=C2C(=O)CCC3)s1 (stereo not given) | 60 | . | . | . | . | . | . | .
